Screening data as filed in PubChem.
TIM10 inh: growth inhibitors of isogenic TIM10 control yeast, primary screen, counter-screen for tim10-1 yeast inhibitor project, luminescence, uHTS | S. cerevisiae TIM10 strain growth, BacTiter-Glo luminescence, 24 h | inhibition, % at 10 µM | 330,000 compounds, 1.4% hits;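 active = inhibition of 40% or more at the single tested concentration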;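 note: wild-type TIM10 isogenic control strain grown at permissive 25 °C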
tim10-1 inh: growth inhibitors of tim10-1 mutant yeast, primary screen, luminescence, uHTS | S. cerevisiae tim10-1 ts strain growth, BacTiter-Glo, 24 h | inhibition, % at 20 µM | 330,000 compounds, 2.2% hits | AID 463190, 2010;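 active = inhibition of at least 40%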;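 note: mutant grown at 25 °C; 0% = DMSO wells with yeast and 100% = wells holding no yeast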
NLRP3 yeast inh: NALP3 inflammasome inhibitors in reconstituted yeast, primary screen, luminescence, uHTS | Yeast reconstituted NLRP3/ASC/caspase-1, beta-gal luminescence, 24 h | inhibition, % at 10 µM | 330,000 compounds, 0.39% hits;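 active = inhibition of 50% or more; inactive = inhibition below 50%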;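 note: plate controls were induced DMSO wells for no effect and uninduced yeast grown without galactose for full effect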
tim23-1 inh: growth inhibitors of tim23-1 mutant yeast, primary screen, luminescence, uHTS | 330,000 compounds, 1.3% hits | S. cerevisiae tim23-1 growth, BacTiter-Glo luminescence, 24 h | inhibition, % at 20 µM | AID 463212, 2010;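 active = growth inhibition of the mutant yeast at or above 50%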;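 note: temperature-sensitive mutant grown at 25 °C; plate controls were DMSO-treated mutant yeast for no effect and medium wells lacking yeast for full effect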
SKKanGAS inh: S. pyogenes SKKanGAS growth inhibitors in kanamycin, primary screen, streptokinase expression inhibitor project, SKKanGAS strain, BacTiter-Glo luminescence; AID 1662, 2009; 6 h; 300,000 compounds, 1.3% hits; inhibition, % at 7.5 µM;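 active = mean replicate score, as percent of positive control median, at least 50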;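 note: strain carries kanamycin resistance gene driven by streptokinase promoter and grows in 40 µg/ml kanamycin; loss of luminescence reflects streptokinase promoter inhibition or plain growth inhibition; 0% = median of DMSO wells and 100% = positive control at its reference dose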
tim10-1 confirm: growth inhibitors of tim10-1 mutant yeast, confirmation, single concentration, luminescence, S. cerevisiae; shares compounds with tim10-1 inh; S. cerevisiae tim10-1 ts strain growth, BacTiter-Glo, 24 h; inhibition, % at 20 µM; 7,400 compounds, 56% hits; AID 463213, 2010;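 active = inhibition of yeast growth at or above a set limit in either of two repeat tests at 20 µM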;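 note: tim10-1 mutant grown at permissive 25 °C to find synthetic lethal compounds; 0% = DMSO yeast wells and 100% = medium wells without yeast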
tim10 confirm: growth inhibitors of wild-type TIM10 yeast, confirmation, counter-screen for tim10-1 synthetic lethality project, single concentration, luminescence, S. cerevisiae; shares compounds with TIM10 inh; S. cerevisiae tim10 strain growth, BacTiter-Glo luminescence, 24 h; 4,600 compounds, 63% hits; inhibition, % at 10 µM;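 active = inhibition of yeast growth at or above a set limit in either of two replicates at 10 µM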;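 note: this counterscreen used the strain with wild-type TIM10; 0% = yeast with DMSO and 100% = medium wells lacking yeast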
Starred values were filed as active, the others as inactive; · = no result given. An excerpt weighted towards active compounds, which were near 4.6% of everything screened.

SMILES	TIM10 inh	tim10-1 inh	NLRP3 yeast inh	tim23-1 inh	SKKanGAS inh	tim10-1 confirm	tim10 confirm
COC(=O)c1ccccc1NC(=O)C1CCCN(S(=O)(=O)c2ccc(F)cc2)C1 (configuration not stated)	9.9	26.7	33.3	39.8	3.1	·	·
CCOC(=O)C1=C(C)N=C2c3ccccc3C(=O)C2C1c1ccc(Cl)cc1 (configuration not stated)	8.6	12.9	4.2	18.4	17.9	·	·
O=c1c2ccccc2nc2c3ccccc3c(NCc3cccnc3)nn12	49.1*	53.9*	13.2	24.4	12.6	63.9*	51.1*
COc1ccccc1CNC(=O)c1ccc2c(=O)n3c(nc2c1)CCCCC3	0.3	11.6	-1.5	12.8	-0.2	·	·
CC(C)Cn1c(-c2csc3c2CCCC3)n[nH]c1=S	44.2*	48.4*	20.5	40.4	·	19.5	39.8*
COc1ccc(OC)c(C(=O)/C=C/c2cccnc2)c1	42.0*	48.5*	9.5	33.3	-6.9	32.3*	33.9*
CCCCN(C)CCNC(=O)c1cc2cc3ccc(OC)cc3nc2o1	56.7*	49.0*	21.4	37.6	2.9	29.2*	46.5*
O=C(NC1=NCCS1)c1sc2cc(Cl)cc(Cl)c2c1Cl	45.0*	49.9*	27.4	42.6	-8.6	25.0	5.7
Cc1cccc(C(=O)Nc2cccc(Br)c2)c1[N+](=O)[O-]	64.9*	57.7*	0.6	43.4	-4.4	54.0*	50.5*
Brc1ccccc1OCCCOc1cccc2cccnc12	35.4	11.4	18.6	40.7	41.3	·	·
CCOC(=O)[C@H]1[C@H]2COc3ccc(Cl)cc3[C@@H]2N2C(=O)CN(CC3CCCO3)C(=O)[C@@]12C (some centres not stated)	5.3	8.0	14.4	2.6	·	·	·
O=[N+]([O-])c1ccc(Sc2cc[n+]([O-])c3ccccc23)c([N+](=O)[O-])c1	36.2	26.4	12.8	39.0	-1.6	·	·
COc1ccc(Nc2nc(Nc3ccc(OC)cc3)nc(SC3=NCCS3)n2)cc1	39.1	40.0	20.3	17.2	34.8	15.3	·
Cc1cc(C)c(S(=O)(=O)N(CC(=O)N2CCCC2)C2CCCCC2)c(C)c1	43.3*	40.0*	-0.6	48.3	15.9	23.2	13.8
O=C(COc1ccccc1)Nc1ccncc1Cl	2.5	5.1	19.9	10.1	-7.3	·	·
Cc1ccc(-n2sc3ccccc3c2=O)cc1S(=O)(=O)N1CCCCC1	57.1*	87.2*	9.1	17.4	90.0*	89.0*	75.8*
CCOC(=O)c1c(N)sc(C(=O)OC)c1C	-14.6	1.9	19.5	5.5	6.8	·	·
C/C(=N\NC(=S)NCc1ccccc1)c1ccc(C#N)cc1	14.6	5.1	3.1	3.2	1.8	·	·
COc1ccccc1N1CCN(Cc2ccc(O)c3ncccc23)CC1	49.7*	41.7*	46.1	31.3	42.7	23.1	35.2*
COc1ccc(S(=O)(=O)N(C)C[C@H]2Oc3ccc(NS(=O)(=O)c4ccc(F)cc4)cc3C(=O)N([C@H](C)CO)C[C@@H]2C)cc1	2.4	-7.6	16.7	-7.6	·	·	·
Cc1ccc(-n2ncc3c(SCc4cccc(C)c4)ncnc32)cc1	-5.6	4.3	13.6	0.5	1.3	·	·
O/N=C/c1cc(Cl)ccc1OCc1cccc2ccccc12	44.0*	63.5*	17.7	47.9	79.5*	23.6	49.6*
CC(=O)NNC(=S)NC(=O)c1cccc([N+](=O)[O-])c1	12.5	-2.0	12.5	1.5	0.8	·	·
CC(C)(C)c1cc(OC(=O)c2ccccc2F)ccc1O	48.4*	45.4*	4.1	35.9	9.2	24.3	42.7*
C=CCN(CC=C)S(=O)(=O)c1ccc(NC(=O)COc2ccccc2OC)cc1	42.4*	45.4*	10.7	38.7	·	32.2*	-11.2
SMILES	TIM10 inh	tim10-1 inh	NLRP3 yeast inh	tim23-1 inh	SKKanGAS inh	tim10-1 confirm	tim10 confirm
COc1ccc(NC(=O)c2ccc([N+](=O)[O-])s2)c([N+](=O)[O-])c1	14.5	5.8	16.3	11.1	-0.8	·	·
Cc1cccc(/C=C/C(=O)c2ccc([N+](=O)[O-])o2)c1	88.8*	53.1*	34.0	44.7	55.9*	6.9	97.5*
O=c1c(Cl)c(N2CCN(c3ccccc3)CC2)cnn1C12CC3CC(CC(C3)C1)C2	15.9	34.0	5.3	39.4	3.0	·	·
O=c1c2ccccc2sn1-c1ccccc1	57.9*	85.6*	29.6	31.6	100.3*	51.2*	97.2*
Cc1ccc(C)c(N2CCN(C(=O)C3CCN(c4nc(C)cc(C)n4)CC3)CC2)c1	37.9	27.4	6.6	39.0	-1.1	·	·
S=c1[nH]nc(CSc2nc3ccccc3s2)n1C1CCCCC1	49.4*	47.4*	38.2	30.7	26.8	42.5*	1.6
CCC1CCCCN1S(=O)(=O)c1ccc(NC(=O)c2nc(S(C)(=O)=O)ncc2Cl)cc1 (configuration not stated)	23.8	53.7*	-2.5	38.3	50.6*	8.9	·
Nc1nc(N)c(N=Nc2ccc(C(=O)O)cc2)c(N)n1	-6.3	14.7	-4.7	-6.4	16.7	·	·
S=C(NCCCc1ccccc1)Nc1ccc(Cl)cc1	47.2*	54.9*	26.9	46.6	-6.9	51.7*	-26.6
O=C(NC1CC1)C1CC(=O)N(c2ccc(F)cc2)C1 (configuration not stated)	15.5	3.8	-7.3	3.2	2.2	·	·
S=C(NCCN1CCOCC1)N/N=C/c1c2ccccc2cc2ccccc12	41.9*	56.7*	-14.6	30.1	29.5	43.2*	-18.4
COc1ccccc1C(=O)NNC(=O)CCC(=O)NCc1ccccc1	-4.3	-14.7	18.9	-6.0	1.0	·	·
COc1cccc(C(=O)NC(=S)Nc2ccccc2N2CCCC2)c1	49.2*	41.2*	16.2	34.8	-11.0	30.4*	43.7*
Cc1ccc(-c2ccc(/C=N\NC(=O)c3cc4c(ccc5ccccc54)o3)o2)cc1[N+](=O)[O-]	-11.7	-7.6	10.8	19.1	-2.2	·	·
COc1cc2c(cc1NS(=O)(=O)N1CCCCC1)oc1ccccc12	43.8*	41.1*	-13.0	39.0	-3.6	37.0*	35.2*
Nc1cc(OC(=O)c2cccs2)nn1S(=O)(=O)c1ccc(F)cc1	52.6*	41.2*	4.5	43.6	6.1	31.1*	23.1
Clc1ccc2c(c1)c1cc(Cl)ccc1n2CN1CCOCC1	51.3*	62.5*	18.3	-12.3	32.7	38.7*	59.1*
Cc1nc(N)sc1N=Nc1ccc(Br)cc1	59.5*	44.0*	27.9	48.2	12.5	28.6*	57.5*
Cc1cc(C(=O)N/N=C/C(Cl)=C/c2ccccc2)c(C)o1	-24.3	-25.0	-4.6	0.3	6.4	·	·
COc1ccc(Cc2nc3ccc(C(=O)NC(C)Cc4ncccc4C)cc3o2)cc1OC (configuration not stated)	10.9	9.8	28.1	19.4	2.6	·	·
O=C(Oc1cccc2cccnc12)c1ccco1	6.9	-7.3	-9.8	7.8	34.8	·	·
